From PubChem
DT40 TDP1 no CPT: qHTS for Inhibitors of human tyrosyl-DNA phosphodiesterase 1 (TDP1): qHTS in cells in absence of CPT; AID 686978, 2013; Potency, µM (top dose mostly 46.2 µM), actives largely listed as inhibitors; actives 15% (n = 420,000); DT40 Tdp1-/- hTDP1 cells, no CPT, ATP luminescence, 48 h; further: nearly all actives have a fitted effect of over 55% in size
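Readout: luminescence from CellTiter-Glo after 30 min in the dark at RT. Cells: DT40 Tdp1-/- with stable hTDP1, 400/well. Exposure: compounds alone, ≥48 hr, 37 °C.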
IL1B secr inh: inflammasome signaling inhibition, IL-1 beta readout. actives 4.7% (n = 360,000). THP-1 LPS/ATP IL-1B secretion, AlphaLISA, 16 h; active compounds read low. activity change, % at 57.5 µM; in the data active means activity change below about -50%; inconclusive means mostly about -30% to -49%
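Secreted IL-1B measured by AlphaLISA bead assay after 16 h compound exposure of THP-1 cells; compounds (final up to 57.5 uM) added 1 h before LPS (250 ng/mL) and ATP (1.25 mM) stimulation; lower signal means less secretion.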
HT1080NT lethal: kills 2HG-producing HT-1080-NT fibrosarcoma cells. AID 686970. Potency, µM (series often up to 46.1 µM), usual class: cytotoxic. actives 1.6% (n = 360,000). HT-1080-NT fibrosarcoma viability, CellTiter-Glo ATP luminescence, 48 h;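 further: NT is the 2HG producing partner of a matched IDH1 knockdown line; nearly all actives have a fitted effect of over 55% in size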
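A 48-hour cytotoxicity screen used HT-1080-NT cells plated 2 hours before compound delivery. ATP-based CellTiter-Glo luminescence measured viability, normalized to DMSO and no-cell controls.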
HT1080 IDH1KD tx: toxicity to HT-1080 IDH1 knockdown cells (counter line). HT-1080 IDH1 knockdown viability, ATP luminescence, 48 h. Potency, µM (highest dose often 46.1 µM), hits mostly cytotoxic. actives 2% (n = 360,000)
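Knockdown cells (IDH1KD HT-1080) received compounds 2 h after plating at 750 cells/well and were kept 48 h at 37 °C in 5% FBS RPMI. A CellTiter-Glo luminescence read gave % activity for curve fitting.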
DT40 TDP1 CPT: DT40-hTDP1 cell growth loss with CPT | AID 686979 | chicken DT40 Tdp1-/-;hTDP1 cells + 20 nM CPT, ATP luminescence, 48 h | actives 12% (n = 420,000) | Potency, µM (highest dose often 46.2 µM), most hits filed as inhibitors; further: nearly all actives have a fitted effect of over 55% in size
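Chicken DT40 Tdp1-/- cells complemented with human TDP1, 400 cells/well, exposed to compounds plus 20 nM camptothecin for at least 48 h at 37 C; viability read as ATP content by CellTiter-Glo luminescence.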
A number is an active result; – = inactive; ? = inconclusive; · = not tested or not shown; ! = not active in a repeat; [ ] = remark or other dose. Rows were chosen to be rich in hits. Some 19% of all compounds tested hit in one or more screens of this group. Unless noted, the call rests on the fitted dose curve; in most records, active means well fitted curve in the direction sought with a large enough effect; inconclusive means small, poorly fitted or top-dose-only effect, or another doubt; inactive means no such curve, though single readings can be large; an effect the other way counts as inactive or inconclusive.

SMILES	DT40 TDP1 no CPT	IL1B secr inh	HT1080NT lethal	HT1080 IDH1KD tx	DT40 TDP1 CPT
CCc1ccc(OCCNc2cc(N3CCNC(C)C3)ccc2[N+](=O)[O-])cc1 (stereo unspecified)	?	-67	?	?	23µM
O=C(CCCn1c(=O)c2cccn2c2cccnc21)NCc1cccc(Br)c1	?	–	–	–	?
Cc1ccc(C(=O)NCC(=O)N/N=C/c2sccc2C)cc1[N+](=O)[O-]	?	–	–	–	?
COc1ccc(/C=C/c2cc(=O)c3cc(Cl)ccc3o2)cc1	21µM	–	–	–	?
CCCCC(=O)N(c1ccc2oc(C)c(C(C)=O)c2c1)S(=O)(=O)c1ccc(F)cc1C	10µM	·	·	·	15µM
COc1ccc(CN2CCCC(c3nc(C)ncc3-c3ccc(F)cc3)C2)c(OC)c1OC (stereo unspecified)	?	·	·	·	11.6µM
CN(C)c1nc2c(N)ncnc2n1[C@H]1O[C@@H](CO)[C@H](O)[C@@H]1O	–	–	–	–	–
CCn1c(SCC(=O)Nc2cccc(OC)c2)nc2c(c1=O)SCC2	–	–	–	–	–
Cc1cc2c(cc1S(=O)(=O)N1CCN(c3cccc(C)c3C)CC1)OCCN2C	–	–	–	–	?
O=C(NCc1cc(Cl)cc(Cl)c1)c1ccc2sc([C@H]3C[C@H](O)[C@@H](CO)O3)nc2c1	?	–	–	–	21µM
Cc1ccc(Sc2cnn(-c3ccccc3)c(=O)c2Cl)cc1	29µM	?	–	–	?
C#CCOC(=O)CCCC(=O)NCCCCCCCC	?	–	–	–	–
CCC(C(=O)Nc1ccccc1N1CCCC1)c1ccccc1 (stereo unspecified)	16.4µM	–	–	–	?
CCOC(=O)CSc1nc2sc3c(c2c(=O)n1Cc1ccccc1)CCC(C(C)(C)C)C3 (stereo unspecified)	–	·	·	·	–
COc1ccc(N2CCN(C(=O)CCc3c(C)nc4c(-c5ccccc5)c(C)nn4c3C)CC2)cc1	18µM	·	·	·	23µM
O=C(NCCNC(=O)c1cc(OCC(F)(F)F)ccc1OCC(F)(F)F)Nc1cccc(C(F)(F)F)c1	?	?	–	–	?
NCCNC[C@@H]1COC2(CCCCCCCCCCC2)O1	23.1µM	-68.3	14.6µM	?	?
Cc1ccccc1CN(C)CC(=O)NC(C)CCc1ccccc1 (stereo unspecified)	16µM	–	–	–	?
O=S(=O)(NCc1ccco1)c1ccc(Cl)nc1	–	–	–	–	–
Cc1cc(C)n2nc(C(=O)OCC(=O)N(C)C3CCS(=O)(=O)C3)nc2n1 (stereo unspecified)	–	–	–	–	–
CC1CCN(S(=O)(=O)c2ccc3nc(NCc4ccc(N(C)C)cc4)ccc3c2)CC1	12µM	·	·	·	23µM
COc1cccc(NC(=S)N(Cc2cccc(Br)c2)CC2CCC(C(=O)O)CC2)c1 (stereo unspecified)	–	–	?	–	?
C/C(=N\NC(=O)c1cccc(N/N=C(\C)c2ccncc2)c1)c1ccncc1	?	–	–	–	21µM
CCOc1ccccc1N1CC(c2nc3ccccc3n2CCCOc2ccccc2)CC1=O (stereo unspecified)	?	·	·	·	–
O=C(CN1CCCCC1)c1c[nH]c2ccccc12	–	–	–	–	–
SMILES	DT40 TDP1 no CPT	IL1B secr inh	HT1080NT lethal	HT1080 IDH1KD tx	DT40 TDP1 CPT
COc1cc(C(=O)Nc2ccc(C)cn2)ccc1OCC(=O)N1CCOCC1	–	–	–[9.24 µM]	–	–
CCN(CC)S(=O)(=O)c1cccc(-c2nnc(SCc3ncc(-c4ccccc4)o3)n2C)c1	18µM	–	–	–	?
CC(=O)N(O)CCCCCNC(=O)CCC(=O)N(O)CCCCCNC(=O)CCC(=O)N(O)CCCCCN	12µM!	–	?	?	21µM!
Clc1cccc(CSc2nnc(-c3c[nH]c4ccccc34)o2)c1	?	–	?	?	?
COc1ccccc1N1C(=O)c2cccc3c(Cl)ccc(c23)C1=O	13µM	–	–	–	?
CS(=O)(=O)Nc1ccccc1-c1ccc2nccn2c1	–	–	–	–	–
COc1ccc(S(=O)(=O)N2CCCCC2c2cc(C(=O)NCc3ccccc3)no2)cc1 (stereo unspecified)	?	?	–	–	26µM
